# Test results published in PubChem BioAssay (NCATS).
# Several values for one entry are separate records, joined by “and”; a condition that tells them apart may be missing. Identical values can stand only once. Records with an inconclusive call do not appear. A call without a number means that no potency is given here. A number with no mark means an inactive call. Activity calls are given as the source filed them. Calls come from the whole dose curve; as a rule, active = well fitted curve in the direction sought with a large enough effect; inconclusive = small, poorly fitted or top-dose-only effect, or another doubt; inactive = no such curve, though single readings can be large; an effect the other way counts as inactive or inconclusive. Where a SMILES comes first, the peptide text is derived from it. Bridges are numbered along the chain shown (N, C = ends). [ ]: non-standard residue; d: D form. Orn = NCCC[C@H](N)C(=O)O; Mpa = O=C(O)CCS
# Key:
# KB-3-1 = assay: Cytotoxic Profiling of Annotated Libraries Using Quantitative High-Throughput Screening (AID 1296008); settings: Five cell lines viability, CellTiter-Glo ATP luminescence, 48-72 h; max response: stronger effect = lower value; note: nearly all actives have a fitted effect of over 60% in size
# Summary of the method: (§1)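 Cytotoxicity was measured as CellTiter-Glo ATP luminescence, read after 10 min at room temperature. Compound treatment of the cells lasted 48 or 72 hr at 37 degrees Celsius in a qHTS format.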
# NIH3T3 = assay: as above; settings: Five cell lines viability, CellTiter-Glo ATP luminescence, 48-72 h; max response: stronger effect = lower value
# Summary of the method: as §1
# C33A = assay: Primary qHTS to identify gynecologic anti-cancer compounds using libraries of approved drugs and bioactive compounds (AID 1345084); settings: Gynecologic cancer cell panel viability, ATPlite luminescence, 48 h; series mostly up to 57.5 µM; note: nearly all actives have a fitted effect of over 55% in size
# Summary of the method: (§2)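 Five-point cytotoxicity, 48 h drug exposure at 37 C, 5% CO2, on cells seeded 16 h beforehand. ATP content read by ATPlite luminescence.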
# CAOV3 = assay: as above; settings: Gynecologic cancer cell panel viability, ATPlite luminescence, 48 h; series mostly up to 57.5 µM
# Summary of the method: as §2
# CASKI = assay: as above; settings: Gynecologic cancer cell panel viability, ATPlite luminescence, 48 h; series mostly up to 57.5 µM
# Summary of the method: as §2
# Es-2 = assay: as above; settings: Gynecologic cancer cell panel viability, ATPlite luminescence, 48 h; series mostly up to 57.5 µM
# Summary of the method: as §2
# HeLa = assay: as above; settings: Gynecologic cancer cell panel viability, ATPlite luminescence, 48 h; series mostly up to 57.5 µM
# Summary of the method: as §2
# Hek293T [1] = assay: as above; settings: Gynecologic cancer cell panel viability, ATPlite luminescence, 48 h, control line for the selectivity index; series mostly up to 57.5 µM
# Summary of the method: as §2
# JEG-3 = assay: as above; settings: Gynecologic cancer cell panel viability, ATPlite luminescence, 48 h; series mostly up to 57.5 µM
# Summary of the method: as §2
# OV90 = assay: as above; settings: Gynecologic cancer cell panel viability, ATPlite luminescence, 48 h; series mostly up to 57.5 µM
# Summary of the method: as §2
# HEK293T [2] = assay: qHTS assay to identify novel small-molecules to repurpose for Merkel cell carcinoma treatment (AID 1296009); settings: MCC and control cell lines, CellTiter-Glo viability, 72 h; note: nearly all actives have a fitted effect of over 60% in size
# Summary of the method: (§3)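 After compound transfer in DMSO, plates were kept 72 hr at 37 degree celsius. Luminescent ATP signal from CellTiter-Glo served as viability measure, normalized against DMSO and no-cell controls.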
# TAB165 = assay: qHTS profiling for inhibitors of Plasmodium falciparum proliferation (AID 504749); note: nearly all actives have a fitted effect of over 60% in size; settings: P. falciparum in erythrocytes, SYBR Green DNA, 72 h; series mostly up to 28.7 µM
# Summary of the method: (§4)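 Three-day growth assay of blood-stage parasites in erythrocytes (0.3% parasitemia, 2.5% hematocrit) at 37 C, 5% CO2, quantified by SYBR Green DNA staining after overnight detergent lysis.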
# W2 = assay: as above; settings: P. falciparum in erythrocytes, SYBR Green DNA, 72 h; series mostly up to 28.7 µM
# Summary of the method: as §4
# MKL-2 = assay: qHTS assay to identify novel small-molecules to repurpose for Merkel cell carcinoma treatment (AID 1296009); settings: MCC and control cell lines, CellTiter-Glo viability, 72 h; note: nearly all actives have a fitted effect of over 60% in size
# Summary of the method: as §3
# Potency is the fitted concentration of half-maximal effect.
compound,measurement,setting,value
O=C(Nc1ccc(/C=C/c2ccc(NC(=O)c3cc(S(=O)(=O)O)c4cccnc4c3O)cc2S(=O)(=O)O)c(S(=O)(=O)O)c1)c1cc(S(=O)(=O)O)c2cccnc2c1O,max response,KB-3-1,0.4%
CSCC[C@H](NC(=O)[C@H](Cc1ccc(OS(=O)(=O)O)cc1)NC(=O)[C@@H](N)CC(=O)O)C(=O)NCC(=O)N[C@@H](Cc1c[nH]c2ccccc12)C(=O)N[C@@H](CCSC)C(=O)N[C@@H](CC(=O)O)C(=O)N[C@@H](Cc1ccccc1)C(N)=O,max response,KB-3-1,-5.26% and -10.7%
CC(=O)O[C@@H]1[C@@H](OC(C)=O)[C@H](C)O[C@@H](O[C@H]2[C@@H]3C=CO[C@@H](O[C@@H]4O[C@H](CO)[C@@H](O)[C@H](O)[C@H]4O)[C@@H]3[C@@]3(CO)O[C@@H]23)[C@@H]1OC(=O)/C=C/c1ccccc1,max response,KB-3-1,2.67%
same,max response,NIH3T3,-8.05%
same,Potency,C33A,inactive
same,Potency,CAOV3,inactive
same,Potency,CASKI,inactive
same,Potency,Es-2,inactive
same,Potency,HeLa,inactive
same,Potency,Hek293T [1],inactive
same,Potency,JEG-3,inactive
same,Potency,OV90,inactive
CN1CCN(CCCN2c3ccccc3Sc3ccccc32)CC1,max response,KB-3-1,-4.85%
CCOC(=O)Cc1cccc(-c2cc(CCCCCCc3ccc(O[C@H]4O[C@H](COC(C)=O)[C@@H](OC(C)=O)[C@H](OC(C)=O)[C@@H]4OC(C)=O)c(-c4cccc(CC(=O)OCC)c4)c3)ccc2O[C@H]2O[C@H](COC(C)=O)[C@@H](OC(C)=O)[C@H](OC(C)=O)[C@@H]2OC(C)=O)c1,max response,KB-3-1,-10.9%
CC1=C(C(=O)OCCN(Cc2ccccc2)c2ccccc2)C(c2cccc([N+](=O)[O-])c2)C(P2(=O)OCC(C)(C)CO2)=C(C)N1 (stereo not drawn),max response,KB-3-1,26.8%
COC[C@H](c1ccc(C(F)(F)F)cc1)N1CCN(C2(C)CCN(C(=O)c3c(C)ncnc3C)CC2)C[C@H]1C,max response,KB-3-1,-20%
O=S(O)CNc1ccc(S(=O)(=O)c2ccc(NCS(=O)O)cc2)cc1,max response,KB-3-1,-17.8%
C=C1C(=O)O[C@H]2C1CCC(C)=C1C(=O)C=C(C)[C@@]12O (stereo partly drawn),max response,KB-3-1,-10.7%
same,max response,NIH3T3,-6.36%
same,Potency,C33A,inactive
same,Potency,CAOV3,inactive
same,Potency,CASKI,inactive
same,Potency,Es-2,inactive
same,Potency,HeLa,inactive
same,Potency,Hek293T [1],inactive
same,Potency,JEG-3,inactive
same,Potency,OV90,inactive
CC1(S(=O)(=O)O)CC(=O)c2ccccc2C1=O (stereo not drawn),max response,KB-3-1,5.99%
C=C1C(=O)O[C@@H]2C[C@]3(C)[C@@H](CCC(C)O)[C@@H]3C[C@H]12 (stereo partly drawn),outcome,KB-3-1,inactive
same,max response,NIH3T3,-15.1%
same,Potency,C33A,inactive
same,Potency,CAOV3,inactive
same,Potency,CASKI,inactive
same,Potency,Es-2,inactive
same,Potency,HeLa,inactive
same,Potency,Hek293T [1],inactive
same,Potency,JEG-3,inactive
same,Potency,OV90,inactive
CCOC(=O)Nc1ccc2c(c1)N(C(=O)CN(C)C)c1ccccc1CC2,max response,KB-3-1,-13.4%
C=C[C@@]1(C)CCC2C(=CCC3[C@]2(C)CCC[C@@]3(C)C(=O)O)C1 (stereo partly drawn),max response,KB-3-1,-10.5%
same,max response,NIH3T3,-28.5%
same,Potency,C33A,inactive
same,Potency,CAOV3,inactive
same,Potency,Es-2,inactive
same,Potency,HeLa,inactive
same,Potency,Hek293T [1],inactive
same,Potency,JEG-3,inactive
same,Potency,OV90,inactive
CC(=O)O[C@@H]1[C@H](O[C@@H]2O[C@@H](CO)[C@H](O)[C@H]2O)[C@@H](O[C@@H]2O[C@@H](C)[C@H](O[C@@H]3OC[C@@H](O)[C@H](O)[C@H]3O)[C@@H](O)[C@H]2O)[C@H](OC(=O)[C@]23CCC(C)(C)C[C@H]2C2=CCC4[C@@]5(C)CC[C@H](O[C@@H]6O[C@H](C(=O)O)[C@@H](O)[C@H](O)[C@H]6O[C@@H]6O[C@H](CO)[C@H](O)[C@H](O)[C@H]6O)[C@@](C)(C=O)C5CC[C@@]4(C)[C@]2(C)C[C@H]3O)O[C@@H]1C (stereo partly drawn),max response,KB-3-1,8.09%
same,max response,NIH3T3,-0.852%
same,"activity change, negative = cytotoxicity",C33A,-10.4% [at 6.55 µM]
same,"activity change, negative = cytotoxicity",CAOV3,-10.3% [at 6.55 µM]
same,"activity change, negative = cytotoxicity",CASKI,-9.38% [at 6.55 µM]
same,"activity change, negative = cytotoxicity",HeLa,10% [at 6.55 µM]
same,"activity change, negative = cytotoxicity",JEG-3,6.34% [at 6.55 µM]
Cc1ccc(NC(=O)N2CCN(c3nc(N)nc4sc(-c5cccnc5)nc34)CC2)cc1,max response,KB-3-1,-18.9%
same,Potency,NIH3T3,2.91 µM (active)
same,Potency,C33A,inactive
same,Potency,CASKI,inactive
same,Potency,Es-2,inactive
same,Potency,HeLa,inactive
same,Potency,Hek293T [1],inactive
same,Potency,JEG-3,inactive
same,Potency,OV90,inactive
CCCCCC(O)/C=C/C=O (stereo not drawn),max response,KB-3-1,-19%
C=C[C@]1(C)C[C@H](O)[C@H]2C(=C)C(=O)O[C@@H]2[C@H]1C(=C)CO,outcome,KB-3-1,inactive
same,max response,NIH3T3,-30%
same,Potency,C33A,inactive
same,Potency,CAOV3,inactive
same,Potency,CASKI,inactive
same,Potency,Es-2,inactive
same,Potency,HeLa,inactive
same,Potency,Hek293T [1],inactive
same,Potency,JEG-3,inactive
same,Potency,OV90,inactive
C[C@H](Oc1cc(-n2cnc3ccc(CN4CCN(C)CC4)cc32)sc1C(N)=O)c1ccccc1C(F)(F)F,Potency,KB-3-1,1.03 µM (active)
same,Potency,NIH3T3,18.4 µM (active)
same,Potency,HEK293T [2],1.3 µM (active)
same,Potency,C33A,15.8 µM (active)
same,Potency,CAOV3,inactive
same,Potency,Es-2,11.2 µM (active)
same,Potency,HeLa,5.01 µM (active)
same,Potency,JEG-3,3.16 µM (active)
same,Potency,OV90,inactive
CCCCc1cc2c(=O)c(C(=O)OC)c[nH]c2cc1OCc1ccccc1,max response,KB-3-1,-10.6%
CC(=O)S[C@@H]1CC2=CC(=O)CC[C@]2(C)[C@H]2CC[C@@]3(C)[C@@H](CC[C@@]34CCC(=O)O4)[C@H]12,max response,KB-3-1,-24%
C=C1C(=O)O[C@@H]2C[C@H](C)[C@@H]3CC(=O)[C@H](O)[C@@]3(C)C[C@H]12,outcome,KB-3-1,inactive
same,max response,NIH3T3,-22.8%
same,Potency,C33A,inactive
same,Potency,CAOV3,inactive
same,Potency,CASKI,inactive
same,Potency,HeLa,inactive
same,Potency,Hek293T [1],inactive
same,Potency,JEG-3,inactive
same,Potency,OV90,inactive
OCC(O)COc1ccc(Cl)cc1 (stereo not drawn),max response,KB-3-1,-9.74%
CCCOc1ccc(CCc2nc3cc(-c4c(C)noc4C)ccc3n2CCN2CCOCC2)cc1,max response,KB-3-1,-3.99%
same,max response,NIH3T3,-3.98%
same,Potency,C33A,inactive
same,Potency,Es-2,inactive
same,Potency,HeLa,inactive
same,Potency,Hek293T [1],inactive
same,Potency,JEG-3,inactive
same,Potency,OV90,inactive
C[C@H](/C=C/[C@H](C)C(C)(C)O)[C@H]1CC[C@H]2/C(=C/C=C3C[C@@H](O)C[C@H](O)C3)CCC[C@]12C,max response,KB-3-1,23%
CCOc1ccc(C[C@H]2NC(=O)CCSSC[C@@H](C(=O)N3CCC[C@H]3C(=O)N[C@@H](CCCN)C(=O)NCC(N)=O)NC(=O)[C@H](CC(N)=O)NC(=O)[C@H]([C@@H](C)O)NC(=O)[C@H]([C@@H](C)CC)NC2=O)cc1 ([Mpa][dY](Et)ITNCP[Orn]G-NH2; disulfide 1-6),max response,KB-3-1,-2.06%
Nc1c(CC(=O)O)cccc1C(=O)c1ccccc1,max response,KB-3-1,-7.36% and -8.46%
CO/N=C(\C(=O)N[C@@H]1C(=O)N2C(C(=O)OCOC(=O)C(C)(C)C)=C(/C=C\c3scnc3C)CS[C@H]12)c1csc(N)n1,max response,KB-3-1,-14.1%
CCC/C=C/c1cc2c(C=O)c(O)c(CC=C(C)C)cc2o1,max response,KB-3-1,3.3%
same,max response,NIH3T3,-11.8%
same,Potency,C33A,inactive
same,Potency,CAOV3,inactive
same,Potency,CASKI,inactive
same,Potency,Es-2,inactive
same,Potency,HeLa,inactive
same,Potency,Hek293T [1],inactive
same,Potency,JEG-3,inactive
same,Potency,OV90,inactive
C=CCNC1=C2C[C@@H](C)C[C@H](OC)[C@H](O)[C@@H](C)/C=C(\C)[C@H](OC(N)=O)[C@@H](OC)/C=C\C=C(/C)C(=O)NC(=CC1=O)C2=O,Potency,TAB165,1.41 µM (active)
same,Potency,W2,1.2 µM (active)
CCCOc1ccc2nc(NC(=O)OC)sc2c1,Potency,TAB165,inactive
same,Potency,W2,inactive
Oc1cccc(-c2c3nc(c(-c4cccc(O)c4)c4ccc([nH]4)c(-c4cccc(O)c4)c4nc(c(-c5cccc(O)c5)c5ccc2[nH]5)CC4)C=C3)c1,Potency,MKL-2,13.3 µM (active)
